Drawing on ChEMBL document CHEMBL2218924, “A broad activity screen in support of a chemogenomic map for kinase signalling research and drug discovery” (Biochem J, 2013), this text covers residual activity for 15 molecules.

The target of experiment [1] is Focal adhesion kinase 1 (Homo sapiens) (UniProt Q05397). The settings on record: at 10 µM.
Experiment [2] has as its target Fibroblast growth factor receptor 1 (Homo sapiens) (UniProt P11362). The conditions noted are these: at 1 µM.
Experiment [3] has the same target. The conditions noted are these: at 10 µM.
For experiment [4], the target named is Fibroblast growth factor receptor 2 (Homo sapiens) (UniProt P21802). The settings on record: at 1 µM.
Chain of Fibroblast growth factor receptor 2 (Homo sapiens) (P21802 22-821 limits assumed): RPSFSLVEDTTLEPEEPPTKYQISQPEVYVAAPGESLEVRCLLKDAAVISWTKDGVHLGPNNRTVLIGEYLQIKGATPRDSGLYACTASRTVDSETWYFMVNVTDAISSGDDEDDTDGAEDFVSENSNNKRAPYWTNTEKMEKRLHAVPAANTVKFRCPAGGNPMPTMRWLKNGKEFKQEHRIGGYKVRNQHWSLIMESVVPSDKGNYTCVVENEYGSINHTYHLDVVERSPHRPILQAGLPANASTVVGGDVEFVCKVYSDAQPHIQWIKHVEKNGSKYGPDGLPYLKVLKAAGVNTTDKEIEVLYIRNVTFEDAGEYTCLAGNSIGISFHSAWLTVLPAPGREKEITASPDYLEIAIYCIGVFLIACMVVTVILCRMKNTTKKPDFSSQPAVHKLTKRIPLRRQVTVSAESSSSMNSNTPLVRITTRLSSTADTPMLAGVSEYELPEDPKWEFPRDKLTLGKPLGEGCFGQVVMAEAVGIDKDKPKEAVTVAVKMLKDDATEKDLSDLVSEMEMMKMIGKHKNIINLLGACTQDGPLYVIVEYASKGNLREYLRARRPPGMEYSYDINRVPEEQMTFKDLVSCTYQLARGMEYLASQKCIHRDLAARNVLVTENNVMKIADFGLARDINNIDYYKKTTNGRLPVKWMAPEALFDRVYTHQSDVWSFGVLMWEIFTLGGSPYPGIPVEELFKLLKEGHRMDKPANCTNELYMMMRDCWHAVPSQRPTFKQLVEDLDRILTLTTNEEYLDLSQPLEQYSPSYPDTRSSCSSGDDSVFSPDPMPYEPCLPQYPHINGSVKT
Experiment [5] has the same target. The settings on record: at 10 µM.
In experiment [6] the target is Fibroblast growth factor receptor 3 (Homo sapiens) (UniProt P22607). The settings on record: at 1 µM.
Chain of Fibroblast growth factor receptor 3 (Homo sapiens) (P22607 23-806 limits assumed): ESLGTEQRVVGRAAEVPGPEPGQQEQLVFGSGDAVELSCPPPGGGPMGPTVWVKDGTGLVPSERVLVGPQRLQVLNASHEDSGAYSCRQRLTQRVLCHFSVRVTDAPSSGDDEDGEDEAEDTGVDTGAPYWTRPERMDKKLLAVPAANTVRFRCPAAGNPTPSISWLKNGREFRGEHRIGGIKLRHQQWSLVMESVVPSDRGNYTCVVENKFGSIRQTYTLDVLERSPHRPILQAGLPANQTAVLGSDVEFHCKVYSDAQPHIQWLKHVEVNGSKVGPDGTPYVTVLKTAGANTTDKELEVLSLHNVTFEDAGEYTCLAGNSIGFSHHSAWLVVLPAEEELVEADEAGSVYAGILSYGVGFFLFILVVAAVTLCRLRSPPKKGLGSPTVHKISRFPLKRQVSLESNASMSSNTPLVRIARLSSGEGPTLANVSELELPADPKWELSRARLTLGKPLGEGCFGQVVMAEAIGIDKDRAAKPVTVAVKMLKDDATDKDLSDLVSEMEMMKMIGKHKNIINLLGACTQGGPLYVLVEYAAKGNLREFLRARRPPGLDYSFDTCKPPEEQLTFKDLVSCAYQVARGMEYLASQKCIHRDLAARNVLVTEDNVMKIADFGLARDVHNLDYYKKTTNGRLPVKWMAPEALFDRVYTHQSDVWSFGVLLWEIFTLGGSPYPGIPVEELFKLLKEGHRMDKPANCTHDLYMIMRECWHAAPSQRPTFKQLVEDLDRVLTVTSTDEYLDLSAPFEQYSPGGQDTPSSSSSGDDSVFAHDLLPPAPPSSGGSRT
The target is the same in experiment [7]. The settings on record: at 10 µM.
Experiment [8] addresses Fibroblast growth factor receptor 4 (Homo sapiens) (UniProt P22455). The settings on record: at 1 µM.
For experiment [9] the target is unchanged. The settings on record: at 10 µM.
For experiment [10], the target named is Tyrosine-protein kinase Fer (Homo sapiens) (UniProt P16591). The conditions noted are these: at 1 µM.
Chain of Tyrosine-protein kinase Fer (Homo sapiens) (P16591 whole entry, looked up): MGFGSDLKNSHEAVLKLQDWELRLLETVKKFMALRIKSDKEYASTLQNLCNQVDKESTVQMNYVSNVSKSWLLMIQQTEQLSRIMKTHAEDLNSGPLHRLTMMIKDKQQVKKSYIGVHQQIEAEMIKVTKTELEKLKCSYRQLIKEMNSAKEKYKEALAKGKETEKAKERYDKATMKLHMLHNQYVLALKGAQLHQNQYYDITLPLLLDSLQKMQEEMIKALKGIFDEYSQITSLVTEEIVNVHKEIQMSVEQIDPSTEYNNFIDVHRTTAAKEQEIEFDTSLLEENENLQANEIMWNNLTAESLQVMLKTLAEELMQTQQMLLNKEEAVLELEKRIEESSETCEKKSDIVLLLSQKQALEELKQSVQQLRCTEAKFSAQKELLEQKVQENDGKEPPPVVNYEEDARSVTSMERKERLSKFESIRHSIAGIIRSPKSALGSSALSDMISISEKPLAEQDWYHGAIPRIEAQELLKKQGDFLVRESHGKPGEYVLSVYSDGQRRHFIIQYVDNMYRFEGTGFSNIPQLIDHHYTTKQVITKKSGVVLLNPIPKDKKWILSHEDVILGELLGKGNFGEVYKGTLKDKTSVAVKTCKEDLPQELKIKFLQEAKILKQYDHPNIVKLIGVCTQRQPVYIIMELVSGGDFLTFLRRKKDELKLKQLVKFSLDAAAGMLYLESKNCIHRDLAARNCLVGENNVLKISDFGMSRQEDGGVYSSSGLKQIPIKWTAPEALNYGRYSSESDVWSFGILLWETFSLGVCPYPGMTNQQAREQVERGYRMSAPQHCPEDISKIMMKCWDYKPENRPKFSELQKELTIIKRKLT

Chain of Fibroblast growth factor receptor 4 (Homo sapiens) (P22455 22-802 limits assumed): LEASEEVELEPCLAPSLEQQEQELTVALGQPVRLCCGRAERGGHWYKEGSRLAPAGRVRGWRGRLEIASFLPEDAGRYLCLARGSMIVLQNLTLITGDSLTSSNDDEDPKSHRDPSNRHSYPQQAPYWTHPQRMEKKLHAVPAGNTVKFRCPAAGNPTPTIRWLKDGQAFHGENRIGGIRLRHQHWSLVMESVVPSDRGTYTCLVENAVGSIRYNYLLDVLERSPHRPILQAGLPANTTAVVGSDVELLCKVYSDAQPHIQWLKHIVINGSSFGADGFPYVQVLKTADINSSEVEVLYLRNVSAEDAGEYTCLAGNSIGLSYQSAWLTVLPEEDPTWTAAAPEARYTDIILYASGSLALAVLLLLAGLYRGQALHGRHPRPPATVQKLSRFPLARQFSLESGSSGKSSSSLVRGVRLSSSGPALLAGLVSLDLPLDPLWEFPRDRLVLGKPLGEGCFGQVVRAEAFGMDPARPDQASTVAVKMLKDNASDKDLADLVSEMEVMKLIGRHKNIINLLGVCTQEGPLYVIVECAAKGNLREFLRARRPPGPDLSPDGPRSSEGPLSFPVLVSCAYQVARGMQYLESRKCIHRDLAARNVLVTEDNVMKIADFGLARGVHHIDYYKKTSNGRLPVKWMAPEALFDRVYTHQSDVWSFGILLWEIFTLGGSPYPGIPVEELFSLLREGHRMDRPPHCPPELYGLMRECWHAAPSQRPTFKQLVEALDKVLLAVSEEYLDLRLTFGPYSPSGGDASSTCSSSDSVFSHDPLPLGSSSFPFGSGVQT
Chain of Fibroblast growth factor receptor 1 (Homo sapiens) (P11362 22-822 limits assumed): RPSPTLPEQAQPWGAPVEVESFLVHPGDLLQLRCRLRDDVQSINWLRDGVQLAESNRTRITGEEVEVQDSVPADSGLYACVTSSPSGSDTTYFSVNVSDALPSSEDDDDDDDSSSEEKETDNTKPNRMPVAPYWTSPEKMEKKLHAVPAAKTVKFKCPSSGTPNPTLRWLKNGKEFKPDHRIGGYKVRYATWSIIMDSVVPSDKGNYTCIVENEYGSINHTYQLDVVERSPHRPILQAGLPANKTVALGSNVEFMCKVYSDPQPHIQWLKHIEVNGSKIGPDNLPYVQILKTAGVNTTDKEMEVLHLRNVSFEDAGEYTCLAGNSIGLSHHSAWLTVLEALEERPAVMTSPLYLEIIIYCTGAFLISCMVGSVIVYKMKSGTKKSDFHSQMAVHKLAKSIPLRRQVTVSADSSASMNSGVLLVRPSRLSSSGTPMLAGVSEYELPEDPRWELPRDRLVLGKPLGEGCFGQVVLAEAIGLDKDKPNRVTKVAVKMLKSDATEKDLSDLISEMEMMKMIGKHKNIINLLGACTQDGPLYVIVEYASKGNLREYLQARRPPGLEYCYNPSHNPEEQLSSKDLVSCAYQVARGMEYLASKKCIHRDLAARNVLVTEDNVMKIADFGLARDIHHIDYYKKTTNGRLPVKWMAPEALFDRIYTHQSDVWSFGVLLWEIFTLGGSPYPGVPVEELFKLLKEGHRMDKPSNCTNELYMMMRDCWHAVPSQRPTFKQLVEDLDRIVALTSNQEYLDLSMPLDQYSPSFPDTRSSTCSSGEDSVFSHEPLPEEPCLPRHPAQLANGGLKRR
Chain of Focal adhesion kinase 1 (Homo sapiens) (Q05397 2-1052 limits assumed): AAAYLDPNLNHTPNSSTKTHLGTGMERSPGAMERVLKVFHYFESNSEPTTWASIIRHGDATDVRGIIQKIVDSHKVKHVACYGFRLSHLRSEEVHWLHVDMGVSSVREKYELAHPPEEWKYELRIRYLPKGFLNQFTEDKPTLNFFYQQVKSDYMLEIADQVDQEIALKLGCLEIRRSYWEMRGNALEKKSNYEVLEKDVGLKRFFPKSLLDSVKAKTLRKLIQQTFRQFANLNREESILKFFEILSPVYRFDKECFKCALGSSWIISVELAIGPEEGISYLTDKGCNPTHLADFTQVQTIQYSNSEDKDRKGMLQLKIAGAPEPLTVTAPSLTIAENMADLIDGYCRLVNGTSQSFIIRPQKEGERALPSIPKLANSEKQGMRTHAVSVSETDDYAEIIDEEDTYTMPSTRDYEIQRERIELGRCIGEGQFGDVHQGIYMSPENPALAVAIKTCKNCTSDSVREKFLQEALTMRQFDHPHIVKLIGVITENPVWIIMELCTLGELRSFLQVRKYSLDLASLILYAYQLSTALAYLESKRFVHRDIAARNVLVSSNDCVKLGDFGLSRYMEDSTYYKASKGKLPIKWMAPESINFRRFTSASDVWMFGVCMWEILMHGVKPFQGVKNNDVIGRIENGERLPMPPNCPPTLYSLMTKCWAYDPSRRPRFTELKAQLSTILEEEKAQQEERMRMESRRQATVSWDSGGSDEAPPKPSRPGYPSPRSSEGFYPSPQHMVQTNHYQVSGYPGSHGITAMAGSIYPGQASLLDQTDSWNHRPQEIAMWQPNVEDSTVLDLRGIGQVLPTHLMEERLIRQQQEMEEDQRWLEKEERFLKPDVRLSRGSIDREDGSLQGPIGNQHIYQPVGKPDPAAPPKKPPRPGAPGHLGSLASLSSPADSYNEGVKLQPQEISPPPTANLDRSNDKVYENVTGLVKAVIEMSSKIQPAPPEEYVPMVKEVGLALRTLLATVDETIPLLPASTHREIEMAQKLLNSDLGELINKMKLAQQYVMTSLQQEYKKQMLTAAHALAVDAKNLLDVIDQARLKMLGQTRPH

`COc1cc2ncnc(Nc3ccc(O)c(Br)c3)c2cc1OC`: the residual activity – broadly, the signal under treatment as a percentage of the control signal – is 64% in experiment [1]; 58% in [2]; 24% in [3]; 94% in [4]; 67% in experiment [5]; 109% in experiment [6]. Moreover, the residual activity was 67% in experiment [7], 126% in [8], 101% in experiment [9] and 105% in experiment [10].

For the molecule `COc1ccc(CNc2nc(N(CCO)CCO)nc3c2ncn3C(C)C)cc1`, the residual activity stood at 64% in experiment [1]; 89% in experiment [2]; 67% in experiment [3]; 101% in experiment [4]; 80% in experiment [5]; 103% in [6]. Further, the residual activity in experiment [7] was 109%; in [8], 116%; in [9] it was 104%; in experiment [10], 91%.

On to `O=C(Nc1cccc(Nc2cc(Nc3cccc(C(F)(F)F)c3)ncn2)c1)C1CC1`, for which the residual activity in experiment [1] was found to be 79%; in experiment [2], 97%; in experiment [3], 58%; in experiment [4], 94%; in experiment [5], 101%; in experiment [6], 112%. In addition, the residual activity in experiment [7] came to 111%; in experiment [8], 90%; in experiment [9] it was 90%; in [10], 112%.

With `O=C1Nc2cc(Br)ccc2/C1=C1/Nc2ccccc2/C1=N\O`, the residual activity in experiment [1] stood at 15%; in experiment [2], 3%; in experiment [3], 3%; in experiment [4], 16%; in [5], 18%; in experiment [6], 59%. Also, the residual activity was determined as 54% in experiment [7], 67% in experiment [8], 35% in [9] and 86% in [10].

`Nc1ccc2ncnc(NCCc3ccc(Oc4ccccc4)cc3)c2c1`: the residual activity in experiment [1] was 94%; in [2], 92%; in experiment [3], 28%; in [4], 77%; in experiment [5], 48%; in experiment [6] it was 54%. The residual activity in experiment [7] was determined as 33%; in experiment [8] it was 107%; in [9], 80%; in experiment [10], 93%.

Turning to `CCN(CC)CCCCN1c2ccccc2Oc2ccc(Cl)cc21`, the residual activity in experiment [1] came to 108%; in [2], 113%; in [3], 82%; in [4] it was 108%; in experiment [5] it was 112%; in experiment [6], 110%. Moreover, the residual activity in [7] was determined as 99%; in experiment [8], 129%; in [9] it was 90%; in [10], 117%.

As to `COc1ccc(OC)c2c(=S)c3ccccc3[nH]c12`, the residual activity stood at 108% in experiment [1]; 116% in [2]; 82% in [3]; 97% in experiment [4]; 85% in experiment [5]; 129% in [6]. Besides, the residual activity stood at 113% in [7], 112% in [8], 88% in experiment [9] and 98% in experiment [10].

For the molecule `COc1ccc(C(=O)Nc2sc3c(c2C(N)=O)CCCC3)cc1OC`, the residual activity in experiment [1] is 78%; in experiment [2] it was 87%; in experiment [3], 118%; in experiment [4], 86%; in experiment [5] it was 99%; in [6], 104%. The residual activity in experiment [7] came to 109%; in [8] it was 107%; in [9] it was 99%; in [10], 108%.

`COc1cc2ncnc(N3CCN(C(=O)Nc4ccc(Oc5ccccc5)cc4)CC3)c2cc1OC`: the residual activity in [1] is 76%; in [2] it was 90%; in experiment [3], 89%; in [4], 105%; in experiment [5] it was 102%; in experiment [6], 115%. The residual activity in experiment [7] was 99%; in [8], 120%; in experiment [9] it was 105%; in [10], 104%.

For the molecule `Oc1ccc(-c2nc(-c3ccc(F)cc3)c(-c3ccncc3)[nH]2)cc1`, the residual activity in experiment [1] came to 113%; in experiment [2], 112%; in experiment [3] it was 41%; in experiment [4] it was 115%; in experiment [5], 87%; in experiment [6], 121%. The residual activity in [7] amounted to 88%; in experiment [8] it was 114%; in [9], 96%; in [10] it was 102%.

Take `Nc1nc(Nc2ccc(S(N)(=O)=O)cc2)nn1C(=S)Nc1c(F)cccc1F`: the residual activity was -1% in experiment [1]; 1% in experiment [2]; -1% in [3]; 1% in experiment [4]; -1% in [5]; 3% in [6]. Besides, the residual activity stood at 0% in [7], 71% in [8], 23% in experiment [9] and 23% in experiment [10].

For the molecule `COc1ccc(S(=O)(=O)N(CCO)c2ccccc2CN(C)C/C=C/c2ccc(Cl)cc2)cc1`, the residual activity in experiment [1] turned out to be 70%; in experiment [2] it was 108%; in experiment [3] it was 64%; in [4], 110%; in experiment [5] it was 81%; in experiment [6], 125%. For the same molecule, the residual activity in experiment [7] came out at 89%; in experiment [8] it was 129%; in [9], 92%; in experiment [10] it was 94%.

For the molecule `Cc1ccc(S(=O)(=O)/C=C/C#N)cc1`, the residual activity was 102% in [1]; 91% in experiment [2]; 82% in [3]; 108% in [4]; 89% in experiment [5]; 118% in experiment [6]. Moreover, the residual activity in [7] was 118%; in [8], 115%; in [9], 106%; in experiment [10], 101%.

Regarding `Cn1cc(/C=C2\C(=O)Nc3ccc(S(N)(=O)=O)cc32)c2ccccc21`, the residual activity in experiment [1] was found to be 42%; in experiment [2], 19%; in experiment [3], 5%; in experiment [4] it was 10%; in experiment [5], 3%; in experiment [6] it was 17%. Besides, the residual activity in experiment [7] was found to be 14%; in experiment [8], 118%; in experiment [9], 69%; in [10], 35%.

For `Ic1cccc(CSc2nnc(-c3ccncc3)o2)c1`, the residual activity in experiment [1] came to 90%; in experiment [2], 98%; in experiment [3], 71%; in experiment [4], 99%; in [5], 82%; in experiment [6], 106%. Besides, the residual activity was 93% in experiment [7], 112% in experiment [8], 98% in [9] and 93% in experiment [10].
